Consider twelve compounds from PubChem BioAssay (EPA / NIEHS).

A short description of test [1]: Tanguay_ZF_120hpf_SOMI_legacy: (Legacy) Oregon State University Tanguay Lab 120 Hour Post-fertilization zebrafish Assay for Somite Malformation (AID 2283647). A digest of the protocol:
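Read-out: presence or absence of somite malformation in 120 hpf larvae, gain-of-signal relative to DMSO baseline. Embryos lacked chorion (pronase, 4 hpf) and were exposed statically from 6 hpf at 28C; dead larvae not scored.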

Test [2] can be described thus: Tanguay_ZF_120hpf_PFIN_legacy: (Legacy) Oregon State University Tanguay Lab 120 Hour Post-fertilization zebrafish Assay for Pectoral Fin Malformation (AID 2283648).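 Further: each larva judged yes or no for fin defect by brightfield with dead larvae skipped.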 A digest of the protocol:
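Pectoral fin malformation was recorded as a binary endpoint at 120 hpf in wild-type Tropical 5D larvae, which had been dechorionated and exposed statically from 6 hpf at 28C in 0.64% DMSO. Dead embryos were excluded.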

A short description of test [3]: Tanguay_ZF_120hpf_CFIN_legacy: (Legacy) Oregon State University Tanguay Lab 120 Hour Post-fertilization zebrafish Assay for Caudal Fin Malformation (AID 2283649). A digest of the protocol: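 Binary presence or absence of caudal fin malformation at 120 hpf, read by brightfield microscopy, with DMSO as baseline. Larvae came from 5D wild-type embryos exposed statically from 6 hpf at 28C after pronase dechorionation.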

Test [4] in a line: Tanguay_ZF_120hpf_PIG_legacy: (Legacy) Oregon State University Tanguay Lab 120 Hour Post-fertilization zebrafish Assay for Pigmentation Malformation (AID 2283650). A digest of the protocol:
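Pigment malformation recorded as a binary call at 120 hpf in zebrafish (Tropical 5D) exposed singly from 6 hpf after pronase dechorionation. Static, sealed, 28C exposure, 0.64% DMSO; mortality excludes scoring; positive-direction fit against DMSO.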

Test [5] in a line: Tanguay_ZF_120hpf_CIRC_legacy: (Legacy) Oregon State University Tanguay Lab 120 Hour Post-fertilization zebrafish Assay for Circulatory Malformation (AID 2283651). A digest of the protocol:
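Binary circulatory malformation call at 120 hpf by brightfield imaging of zebrafish larvae; chorion removed at 4 hpf, static exposure from 6 hpf in sealed dark plates at 28C, final DMSO 0.64%; non-mortality endpoints skipped if embryo died.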

A short description of test [6]: Tanguay_ZF_120hpf_SWIM_legacy: (Legacy) Oregon State University Tanguay Lab 120 Hour Post-fertilization zebrafish Assay for Swim Bladder Malformation (AID 2283654).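 Further: swim bladder malformation in each larva scored yes or no under brightfield.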 A digest of the protocol: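 Scoring is binary for swim bladder defects at 120 hpf, by brightfield inspection of zebrafish larvae. Embryos were exposed singly from 6 hpf after pronase dechorionation, at 28C with 0.64% DMSO; mortality excluded scoring.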

Test [7] in a line: Tanguay_ZF_120hpf_TRUN_legacy: (Legacy) Oregon State University Tanguay Lab 120 Hour Post-fertilization zebrafish Assay for Truncated Body (AID 2283655). A digest of the protocol:
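Truncated body is recorded as a binary endpoint at 120 hpf by brightfield imaging of wild-type 5D larvae. Exposure runs statically from 6 hpf at 28C with 0.64% DMSO; embryos dying earlier are not scored.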

Read-out in test [8]: ABC Transporter (ABCB1), ABCB1 (gene 5243)
The test is described as follows: CLD_ABCB1_6hr: CellzDirect (CLD) Gene Expression Assay for ABC Transporter (ABCB1) at 6 hours (AID 2283659).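 Further: hits raise ABCB1 transcript above the DMSO vehicle baseline.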 A digest of the protocol:
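ABCB1 transcript measured by quantitative nuclease protection assay, chemiluminescent read-out, 6 h after dosing human hepatocyte cultures (0.2% DMSO vehicle, daily redosing). Activity fitted as increase over DMSO baseline; cytotoxicity flagged by phase-contrast morphology.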

Read-out in test [9]: Broad substrate specificity ATP-binding cassette transporter ABCG2 (Homo sapiens) (UniProt Q9UNQ0)
Kind of test: CLD_ABCG2_6hr: CellzDirect (CLD) Gene Expression Assay for ABC Transporter (ABCG2) at 6 hours (AID 2283660). A digest of the protocol:
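ABCG2 mRNA induction measured by qNPA chemiluminescence in human primary hepatocyte cultures, 6 h post-dose. Chemicals tested at several concentrations against a 0.2% DMSO vehicle; positive-direction fit relative to DMSO.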

Read-out in test [10]: xenobiotic metabolism (CYP1A1), CYP1A1 (gene 1543)
Kind of test: CLD_CYP1A1_6hr: CellzDirect (CLD) Gene Expression Assay for xenobiotic metabolism (CYP1A1) at 6 hours (AID 2283661).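 On AC50: potency for transcript induction above DMSO vehicle baseline.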 A digest of the protocol: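 Read-out 6 h post-dose: qNPA chemiluminescent quantitation of transcript induction against 0.2% DMSO. Cells were cultured primary human hepatocytes from two separate donor preparations; phase-contrast morphology annotated apparent cytotoxicity.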

A short description of test [11]: Tanguay_ZF_120hpf_TR_legacy: (Legacy) Oregon State University Tanguay Lab 120 Hour Post-fertilization zebrafish Assay for Touch Response (AID 2283667). A digest of the protocol: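 Binary touch-response endpoint in larvae at 120 hpf after static waterborne exposure from embryo stage (28°C, 0.64% DMSO vehicle, 5 uM trimethyltin chloride as positive control); embryos dead at 24 or 120 hpf excluded; fitted as gain versus DMSO.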

The nature of test [12]: Tanguay_ZF_120hpf_NC_legacy: (Legacy) Oregon State University Tanguay Lab 120 Hour Post-fertilization zebrafish Assay for Notochord and Tail Malformation (AID 2283656). A digest of the protocol: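 Binary scoring of notochord distortion by brightfield microscopy; embryos dying were not scored. Wild-type Tropical 5D embryos, chorion removed, exposed singly and statically from 6 to 120 hpf, 28C, sealed, 0.64% DMSO.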

Test [13] concerns Thyroperoxidase (TPO), gene 54314. Kind of test: CCTE_Simmons_AUR_rTPO: CCTE's Amplex UltraRed Assay for Thyroperoxidase (TPO) Inhibition, Simmons Lab (AID 2283662).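 Further: potency for loss of signal meaning inhibition of peroxidase activity.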 A digest of the protocol:
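Endpoint is decreased Amplex UltraRed fluorescence after a 30-min, 37C reaction of rat thyroid microsomes with 300 uM H2O2. Eight test concentrations (5 nM–87.5 uM final) in 0.5% DMSO, three biological replicates each.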

A short description of test [14]: CCTE_Simmons_CellTiterGLO_HEK293T: Viability Assessment in CCTE's Assays for Thyroperoxidase (TPO) Inhibition, Simmons Lab (AID 2283665). A digest of the protocol: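 Luciferase-coupled ATP content after 24 h exposure gives viability; 8-point series from 5 nM to 87.5 uM final in 0.5% DMSO. Human HEK293T cells, 1% FBS medium, three biological replicates, dichlone positive control.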

Read-out in test [15]: xenobiotic metabolism (CYP1A2), CYP1A2 (gene 1544)
Kind of test: CLD_CYP1A2_6hr: CellzDirect (CLD) Gene Expression Assay for xenobiotic metabolism (CYP1A2) at 6 hours (AID 2283663). A digest of the protocol:
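mRNA levels quantified by quantitative nuclease protection assay with chemiluminescence, 6 h after dosing human primary hepatocyte cultures (two donors) across several concentrations, vehicle 0.2% DMSO. Induction fitted upward versus DMSO; phase-contrast cytotoxicity annotated.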

Read-out in test [16]: alkyl and aryl transferase (GSTA2), GSTA2 (gene 2939)
The test is described as follows: CLD_GSTA2_6hr: CellzDirect (CLD) Gene Expression Assay for alkyl and aryl transferase (GSTA2) at 6 hours (AID 2283666). A digest of the protocol:
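GSTA2 transcript induction at 6 h, quantified by nuclease protection (qNPA) with chemiluminescent detection, in human liver primary hepatocytes exposed to several compound concentrations with 0.2% DMSO as baseline; phase-contrast morphology annotated apparent cytotoxicity.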

Read-out in test [17]: kallikrein-3 (KLK3), KLK3 (gene 354)
The test is described as follows: LTEA_HepaRG_KLK3: Life Technologies and Expression Analysis (LTEA) Assay for kallikrein-3 (KLK3) using HepaRG (AID 2283652; active means hit-call score of the fitted dose curve at least 0.9, where 1 is the maximum; inactive means score below 0.9). To be noted: mRNA level, 48 h; actives raise or lower the signal. A digest of the protocol:
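KLK3 transcript levels were measured by TaqMan qRT-PCR with normalisation to three housekeeping genes. HepaRG cultures received chemicals for 48 h at up to 100 uM (half-log, 8 points, 0.5% DMSO vehicle), fitted in both directions against DMSO.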

Read-out in test [18]: solute carrier (SLC22A6), SLC22A6 (gene 9356)
The test is described as follows: LTEA_HepaRG_SLC22A6: Life Technologies and Expression Analysis (LTEA) Assay for solute carrier (SLC22A6) using HepaRG (AID 2283653; active means hit-call score of the fitted dose curve at least 0.9, where 1 is the maximum; inactive means score below 0.9). To be noted: mRNA level, 48 h; actives raise or lower the signal. A digest of the protocol: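 Read-out is SLC22A6 transcript level by qRT-PCR, normalised to three housekeeping genes and fitted for gain or loss relative to 0.5% DMSO vehicle. Human HepaRG cells received chemicals at up to 100 uM for 48 h.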

Read-out in test [19]: solute carrier (SLC10A1), SLC10A1 (gene 6554)
Kind of test: LTEA_HepaRG_SLC10A1: Life Technologies and Expression Analysis (LTEA) Assay for solute carrier (SLC10A1) using HepaRG (AID 2283657; active means hit-call score of the fitted dose curve at least 0.9, where 1 is the maximum; inactive means score below 0.9). To be noted: mRNA level, 48 h; actives raise or lower the signal. A digest of the protocol:
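SLC10A1 transcript measured by TaqMan qRT-PCR, housekeeping-normalised, after 48 h chemical treatment of human HepaRG cells. Eight concentrations (half-log, max 100 uM, 0.5% DMSO vehicle) in duplicate; fitted bidirectionally against DMSO baseline.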

Read-out in test [20]: matrix metalloproteinase-1 (MMP1), MMP1 (gene 4312)
The test is described as follows: LTEA_HepaRG_MMP1: Life Technologies and Expression Analysis (LTEA) Assay for matrix metalloproteinase-1 (MMP1) using HepaRG (AID 2283658; active means hit-call score of the fitted dose curve at least 0.9, where 1 is the maximum; inactive means score below 0.9). To be noted: mRNA level, 48 h; actives raise or lower the signal. A digest of the protocol: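 HepaRG, ~100,000 cells/well, 48 h pre-culture; serum-free induction medium; test chemical 8 conc (max 100 uM, half-log), duplicate, 48 h; 0.5% DMSO; qRT-PCR MMP1, housekeeping-normalized; gain/loss fit vs DMSO.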

Inconclusive results are not listed. The source made the active and inactive calls. How the source made its calls, unless noted: active means hit-call score of the fitted dose curve at least 0.9, where 1 is the maximum; inconclusive means response in the unintended direction; inactive means score below 0.9.

Broad substrate specificity ATP-binding cassette transporter ABCG2 (Homo sapiens), sequence (Q9UNQ0 whole entry, looked up): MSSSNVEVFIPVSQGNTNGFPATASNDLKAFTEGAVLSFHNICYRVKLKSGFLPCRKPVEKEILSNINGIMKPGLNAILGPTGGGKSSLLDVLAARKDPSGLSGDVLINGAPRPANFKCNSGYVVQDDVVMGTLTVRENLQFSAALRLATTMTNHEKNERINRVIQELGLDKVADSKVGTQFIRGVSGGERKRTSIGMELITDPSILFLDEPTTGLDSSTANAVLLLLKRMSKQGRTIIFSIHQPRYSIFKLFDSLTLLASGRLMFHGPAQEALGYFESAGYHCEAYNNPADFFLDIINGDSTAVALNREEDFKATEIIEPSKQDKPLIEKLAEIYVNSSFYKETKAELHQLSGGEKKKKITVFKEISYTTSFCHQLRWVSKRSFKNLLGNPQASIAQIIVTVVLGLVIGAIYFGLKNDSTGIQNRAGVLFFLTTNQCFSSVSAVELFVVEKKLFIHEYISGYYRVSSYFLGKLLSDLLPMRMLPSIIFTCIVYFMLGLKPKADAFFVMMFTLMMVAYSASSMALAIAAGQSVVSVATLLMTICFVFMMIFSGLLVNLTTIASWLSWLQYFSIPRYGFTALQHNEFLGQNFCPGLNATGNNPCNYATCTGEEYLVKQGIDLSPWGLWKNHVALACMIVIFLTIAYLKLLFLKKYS

For orientation: AC50 means the midpoint of the concentration-response curve, whichever way the signal moves. As to `Cc1nc(N(C)C)nc(OC(=O)N(C)C)c1C`, the compound was called inactive in test [1], in test [2], in test [3], in test [4], in [5] and in test [6]. In addition, the call in test [7], in test [8], in test [9] and in [11] was inactive. Also, in test [10], the AC50 is 4320 nM (active).

On to `N#Cc1c(Cl)cccc1Cl`, for which the compound was called inactive in test [1], in test [2], in test [3], in test [4], in [5] and in test [6]. Besides, the call in test [7], in test [12], in test [8] and in [11] was inactive.

As to `N#CN=C1SCCN1Cc1ccc(Cl)nc1`, the compound was classed as inactive in [1], in test [2], in test [3], in test [4], in [5] and in test [6]. For the same compound, the compound was called inactive in test [7], in test [8], in test [9], in test [10] and in test [11].

For the compound `CCCN(CC)CC1COC2(CCC(C(C)(C)C)CC2)O1` (stereo unspecified), the call in test [1], in test [2], in [3], in test [4], in test [5] and in test [6] was inactive. For the same compound, the result in [7], in test [8], in [9] and in test [10] was inactive.

Turning to `CNC(=O)N(C)c1nnc(C(C)(C)C)s1`, the outcome in [1], in test [2], in test [3], in test [4], in [5] and in test [6] was inactive. In addition, the compound was classed as inactive in test [7], in test [8] and in [11]. Also, in [10], the AC50 is 5.79 nM (active).

For `O=P(O)(O)CCCl`, the result in test [1], in [2], in [3], in test [4], in [5] and in test [6] was inactive. Moreover, the compound was called inactive in test [7], in test [12], in test [10], in [14] and in [11]. Besides, the AC50 in test [13] is 18200 nM (active).

For `CS(=O)(=O)c1ccc(C(=O)C2C(=O)CCCC2=O)c([N+](=O)[O-])c1`, the call in [1], in test [2], in [3], in test [4], in test [5] and in test [6] was inactive. Moreover, the compound was classed as inactive in [7], in test [12], in test [8], in test [9], in [10] and in test [15]. Moreover, the compound was classed as inactive in test [14] and in test [11]. For the same compound, the AC50 in test [13] is 30600 nM (active).

Turning to `CC1(C)C(C=C(Cl)Cl)C1C(=O)OC(C#N)c1cccc(Oc2ccccc2)c1` (stereo unspecified), the AC50 in test [1] is 1860 nM (active); in test [2], 994 nM (active); in test [10] it was 2780 nM (active). The compound was classed as inactive in [3], in [4], in [5], in [6], in test [7] and in test [8]. The compound was classed as inactive in [9], in test [16] and in test [11].

As to `COP(=O)(OC)O/C(C)=C/C(=O)N(C)C`, the result in test [1], in test [2], in test [3], in test [4], in [5] and in test [6] was inactive. The outcome in test [7], in test [12], in [8], in test [9], in test [10] and in test [11] was inactive.

Turning to `Nc1c(Cl)c(Cl)nc(C(=O)O)c1Cl`, the outcome in [17], in test [18], in test [19] and in test [20] was inactive.

Consider `CN=C=S`, for which the result in test [18], in test [19] and in [20] was inactive.

Regarding `C=CCOC(=O)C(C)(C)OC(=O)c1cc(-n2c(=O)cc(C(F)(F)F)n(C)c2=O)ccc1Cl`, the result in [16] was inactive.
